Measured values: paper PMC5540273 (PLoS ONE, 2017)

Tests used:
Conditions in all cases: concentration: 1 μM, replicates: in singlicate; n = 1
IKK-alpha = tested on: T1, IKK-alpha
T1 construct: gene CHUK

IKK-beta = tested on: T2, IKK-beta
T2 construct: gene IKBKB

IKK-epsilon = tested on: T3, IKK-epsilon
T3 construct: gene IKBKE

INSRR = tested on: INSRR
INSR = tested on: INSR
IRAK1 = tested on: IRAK1
IRAK3 = tested on: IRAK3
IRAK4 = tested on: IRAK4
ITK = tested on: ITK
[1] = tested on: JAK1(JH1domain-catalytic)
[2] = tested on: JAK1(JH2domain-pseudokinase)
[3] = tested on: JAK2(JH1domain-catalytic)
[4] = tested on: JAK3(JH1domain-catalytic)
JNK1 = tested on: T4, JNK1
T4 construct: gene MAPK8

JNK2 = tested on: T5, JNK2
T5 construct: gene MAPK9

JNK3 = tested on: T6, JNK3
T6 construct: gene MAPK10

KIT-autoinhibited = tested on: KIT-autoinhibited
KIT = tested on: KIT
LATS1 = tested on: LATS1
LATS2 = tested on: LATS2
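Note: KINOMEscan kinase panel screen.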

Compound	%Inh (IKK-alpha) [%]	%Inh (IKK-beta) [%]	%Inh (IKK-epsilon) [%]	%Inh (INSRR) [%]	%Inh (INSR) [%]	%Inh (IRAK1) [%]	%Inh (IRAK3) [%]	%Inh (IRAK4) [%]	%Inh (ITK) [%]	%Inh [1] [%]	%Inh [2] [%]	%Inh [3] [%]	%Inh [4] [%]	%Inh (JNK1) [%]	%Inh (JNK2) [%]	%Inh (JNK3) [%]	%Inh (KIT-autoinhibited) [%]	%Inh (KIT) [%]	%Inh (LATS1) [%]	%Inh (LATS2) [%]
CN1CCN(Cc2cccc(-c3ccc4c(Nc5ccc(Oc6ccccc6)cc5)ccnc4c3)c2)CC1 [GW578342]	5	0	12	6	0	13	0	0	9	21	0	0	0	0	0	0	11	93.7	10	0
c1ccc(Oc2ccc(Nc3ccnc4cc(-c5ccc(CNCCN6CCOCC6)o5)ccc34)cc2)nc1 [GW567145]	28	0	27	0	11	20	0	0	0	5	0	7	0	18	2	0	4	79	8	0
Cc1ccc(C(=O)N2CC[C@@H](O)C2)cc1-n1c(C)cc(OCc2ccc(F)cc2F)c(Br)c1=O	0	0	0	0	0	0	0	0	0	0	48	0	1	14	0	0	0	87	0	0
Cc1ccc(F)c(C(=O)Nc2cccc(-c3nn4ccccc4c3-c3ccnc(Nc4cccc(F)c4)n3)c2)c1F [GSK361061]	0	0	22	26	25	0	17	3	43	9	0	8	0	29	38	25	2	99.4	1	23
COC(=O)Nc1nc2cc(Oc3ccc(NC(=O)Nc4cc(C(F)(F)F)ccc4F)cn3)ccc2[nH]1.Cl.Cl [GW681170]	66	17	0	0	0	49	0	3	0	30	0	30	0	0	62	0	1	100	0	8
CC(C)(C)c1ccc2nccc(Nc3cccc(O)c3)c2c1 [GW856795]	31	0	0	0	0	0	0	0	19	0	0	36	35	32	23	15	9	26	10	0
O=C(O)C(F)(F)F.O=C(O)C(F)(F)F.O=c1[nH]ccc2nc(N[C@@H]3CCCNC3)nc(Nc3ccc(S(=O)(=O)N4CCOCC4)cc3)c12 [GSK2177277]	100	98.1	75	99.2	97.6	99.6	22	83	86	99	82	98.7	99.3	99.4	93.4	98.6	70	99.8	92.6	96.9
O=C(Nc1cccc(-c2nn3ncccc3c2-c2ccnc(Nc3ccccc3)n2)c1)c1c(F)cccc1F [GSK198271]	0	0	0	0	28	0	0	11	12	5	0	2	0	31	56	21	20	100	0	0
O=C(Nc1ccccc1F)NC1CCN(c2ccnc(Nc3ccc(F)cc3)n2)CC1 [GSK1379800]	0	0	22	0	0	24	21	5	0	20	0	0	0	3	0	0	0	7	0	3
c1ccc(-c2cnc3nccnn23)cc1 [AH20685]	49	1	5	0	24	0	1	8	2	0	0	0	0	54	20	4	0	5	0	0
Nc1ncnc2c1nc(-c1ccccc1)n2-c1ccccc1 [SKF-97293]	50	44	12	16	7	39	40	10	8	0	6	62	7	11	17	0	11	0	35	0
COc1ccc(-c2coc3ccc(-c4nnc(SCc5ccc(OC)c(C(F)(F)F)c5)o4)cc23)cc1	25	6	22	0	25	10	4	14	25	0	32	22	0	0	0	0	7	20	25	0
COCCOCCOc1cc2ncc3c4ccc(C#N)cc4[nH]c3c2cc1OC	30	30	60	0	0	96	75	99.9	39	0	68	11	84	5	0	0	61	73	2	10
CCc1ccc(-c2ccc3c(c2)-c2c(cnn2C)S(=O)(=O)N3C)cc1	0	7	0	7	0	0	11	0	2	0	5	2	5	0	0	0	0	2	0	0
CN(C)S(=O)(=O)c1cc(-c2ccc3nccc(-c4cccc(S(N)(=O)=O)c4)c3c2)cnc1N [GSK1669921]	0	0	0	24	42	0	29	9	16	12	12	24	0	17	0	0	0	21	0	14
CN(C)Cc1ccc(-c2ccc3c(Nc4ccc(Oc5ccccn5)cc4)ccnc3c2)o1 [GW567148]	27	7	27	0	6	21	22	0	15	0	0	18	0	19	4	0	0	92.8	0	0
C[C@@H]1CC[C@@H](C(=O)Nc2ccccc2)CN1c1cc(-c2ccc3c(N)n[nH]c3c2)nc(N)n1 [GSK2286062]	0	0	25	0	25	0	0	0	1	2	2	0	0	0	13	1	0	18	0	2
